Screening results from PubChem BioAssay.
FBW7 activator: human FBW7 E3 ligase activation, primary screen | AlphaScreen FBW7–phospho-cyclin E peptide binding, activator screen | Q969H0 | normalized activity (activation), % at 26.1 µM | 650,000 compounds, 0.13% hits | AID 1259310; in the data active = normalized activity above about 1.9%;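 note: purified mutant Fbw7 with reduced substrate affinity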
MITF inh: blocks human microphthalmia-associated transcription factor. AlphaScreen MITF homodimerization, bead proximity signal. 650,000 compounds, 0.91% hits. inhibition, % at 2.6 µM. AID 1259374. O75030; in the data active = inhibition above about 50%;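 note: 0% = vehicle wells with protein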
Target sequence (O75030 whole entry, looked up): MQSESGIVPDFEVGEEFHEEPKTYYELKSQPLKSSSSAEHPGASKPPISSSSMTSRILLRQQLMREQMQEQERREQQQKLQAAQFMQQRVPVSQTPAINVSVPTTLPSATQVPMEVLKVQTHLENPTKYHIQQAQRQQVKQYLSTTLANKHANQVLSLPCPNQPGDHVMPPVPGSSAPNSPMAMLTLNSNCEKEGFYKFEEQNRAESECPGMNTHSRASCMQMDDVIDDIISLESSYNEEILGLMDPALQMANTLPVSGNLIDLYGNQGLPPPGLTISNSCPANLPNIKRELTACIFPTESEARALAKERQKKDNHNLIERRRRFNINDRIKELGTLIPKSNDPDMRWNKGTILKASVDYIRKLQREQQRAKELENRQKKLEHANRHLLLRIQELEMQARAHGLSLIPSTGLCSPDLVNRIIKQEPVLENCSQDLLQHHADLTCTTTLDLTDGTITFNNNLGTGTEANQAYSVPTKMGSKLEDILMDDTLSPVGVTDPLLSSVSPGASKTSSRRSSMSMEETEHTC
TEAD-YAP block: TEAD-YAP interaction inhibition. HEK-TIYL cells, TEAD-Gal4/YAP UAS-luciferase luminescence. inhibition, % at 9.12 µM. 640,000 compounds, 1.4% hits; in the data active = inhibition above about 32%;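 note: 0% = median of test compound wells and 100% = reference inhibitor wells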
GPR151 activ: human GPR151 activation; PathHunter beta-arrestin GPR151 cells, luminescence; AID 1508602; Q8TDV0; activation, % at 11.2 µM; 650,000 compounds, 1% hits; in the data active = activation above about 4.9%;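 note: 0% = median of compound wells and 100% = cells with positive control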
MITF inh conf: confirmation of human MITF inhibitors. shares compounds with MITF inh. AlphaScreen MITF homodimerization, biotin/His-MITF beads. inhibition, % at 2.6 µM. 4,700 compounds, 16% hits. AID 1259372;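 active = inhibition above a cutoff derived from the DMSO control wells, cut at about 28% in these data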;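 note: 0% = MITF dimer wells with DMSO only; inhibitors lower the bead chemiluminescence by keeping MITF from dimerizing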
AlphaScreen DR: optically interferes with AlphaScreen signal in dose response; shares compounds with MITF inh; AlphaScreen optical interference counterscreen, cell-free; IC50, µM; 480 compounds, 6% hits; AID 1259373; call rule not given here
AS interf ctr: AlphaScreen optical interference, counter-screen; shares compounds with MITF inh; LysRS AlphaScreen counterscreen, signal interference, triplicate; inhibition, % at 2.6 µM; 4,700 compounds, 7.6% hits;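 active = inhibition above a cutoff derived from the DMSO control wells, cut at about 30% in these data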
The depositor's hits bear a star; nt = not tested or not shown. A selection: hits, their analogues and other compounds. The true share with any hit is near 3.5%.

SMILES	FBW7 activator	MITF inh	TEAD-YAP block	GPR151 activ	MITF inh conf	AS interf ctr	others
O=S(=O)(Cc1ccccc1)N1CCN(C2CCN(Cc3ccccc3)CC2)CC1	0	65*	-10	0	-7	0
CCCS(=O)(=O)N1CCN(C(=O)c2ccc([N+](=O)[O-])cc2)CC1	0	-2	4	0	nt	nt
COc1ccc(C(=O)OCCCC(=O)c2ccc(F)cc2)c(OC)c1	0	6	0	2	nt	nt
C=C(C)CSc1nnc2n(-c3ccccc3C)c(=O)c3c4c(sc3n12)CCCC4	0	70*	5	0	-3	-3
CC1=NN(c2ccc(C)cc2)C(=O)C1	-1	13	3	-1	nt	nt
CSCCCN1CCc2nnc(C(NC(=O)c3ccccn3)C(C)C)n2CC1 (stereo unspecified)	0	-5	7	4	nt	nt
CN(CCN1CCOCC1)C1CCN(C(=O)CNC(=O)/C=C/c2cccs2)CC1	0	62*	7	-1	1	13
O=C(c1ccccc1)N1CCC(N2CCN(Cc3ccccc3)CC2)CC1	0	83*	11	-2	5	-2
CC1CN(C2CCN(Cc3ccccc3[N+](=O)[O-])CC2)CC(C)O1 (stereo unspecified)	0	66*	6	1	-3	3
CCN(CC)c1nc(C)nc2sc(C(=O)Nc3ccc(Oc4ccccc4)cc3)c(C)c12	0	-12	-11	0	nt	nt
COc1cc(Br)ccc1OCC(=O)N/N=C/c1ccc(C)o1	0	10	-1	0	nt	nt
CN1CCN(CCCOc2ccc(Cc3ccccc3)cc2)CC1	0	-4	4	0	nt	nt
COc1ccc(C2=NN3C(C2)c2cccc(OC)c2OC3c2ccc(OC)cc2)cc1 (stereo unspecified)	0	-3	-59	-1	nt	nt
O=C1CCC(CCNCc2ccc(F)cc2)N1CC1(c2ccccc2)CCOCC1 (stereo unspecified)	0	51*	0	-1	-3	2
O=C(c1cccc(F)c1)N1CCN(Cc2ccc(F)cc2)CC1	0	66*	-2	0	-5	2
CCOC(=O)C1(N(CC)CC)Sc2cc(C)ccc2NC1=O (stereo unspecified)	0	7	-1	-2	nt	nt
CCc1ccc(NC(=O)C2CC=CCC2C(=O)O)cc1 (stereo unspecified)	1	83*	6	0	7	8
COc1ccc(C(=O)NNC(=S)NCC(C)C)c(OC)c1	0	14	-2	-1	nt	nt
COc1cccc(CN2CCCC(C(=O)N3CCCCC3)C2)c1 (stereo unspecified)	0	69*	9	-1	-13	-3
Cc1nn(-c2ccccc2)c2sc(C(=O)Nc3ccc(Cl)cc3)cc12	0	0	-2	0	nt	nt
CCCCN(CCCNC(=O)c1c(C)cc(=O)oc1C)c1ccccc1	0	15	-23	2	nt	nt
C=CCN1C(=O)/C(=C\c2cc(Cl)c(O)c(Cl)c2)C(=O)NC1=S	0	6	1	0	nt	nt
CC(C)CCNCC(=O)Nc1ccccc1N1CCCCC1	0	58*	-3	1	7	18
C=CCc1ccc(OCC(O)CN2CCN(CCO)CC2)c(OC)c1 (stereo unspecified)	0	-2	-9	1	nt	nt
CC(C)/C=C/C(=O)NCC1CC(Cc2ccc(F)cc2)=NO1 (stereo unspecified)	0	0	-7	1	nt	nt
SMILES	FBW7 activator	MITF inh	TEAD-YAP block	GPR151 activ	MITF inh conf	AS interf ctr	others
O=C(c1ccccc1)c1cccn1CC(=O)N1CCCCCC1	0	63*	3	1	10	10
Cn1c(CN2CCN(C(=O)CN3C(=O)CCC3=O)CC2)nc2ccccc21	0	54*	0	3	2	12
Cn1c(=O)cc(N2CCCC2)n(Cc2cccc(C(F)(F)F)c2)c1=O	0	68*	6	1	12	18
O=C(c1ccc(F)cc1)N1CCN(Cc2ccc(F)cc2)CC1	0	52*	5	-2	-4	1
O=C(NC(=S)Nc1ccc2[nH]c(=O)[nH]c2c1)c1ccccc1Cl	0	99*	-9	0	-10	-3
COC(=O)c1c(C)oc2c1cc(NS(=O)(=O)c1cc(C)ccc1C)c1ccccc12	0	-8	-8	5	nt	nt
CC(C)CC(NCC(O)Cn1c2ccccc2c2ccccc21)C(=O)O (stereo unspecified)	0	-7	0	1	nt	nt
CN(C)[C@@H]1C(=O)C(C(=O)NCN2CCCC2)=C(O)[C@@]2(O)C(=O)C3=C(O)c4c(O)cccc4[C@@](C)(O)[C@H]3C[C@@H]12	0	75*	-2	0	81*	22	AlphaScreen DR=>6.5
Cc1ccc(C23CC4CC(CC(C4)C2)C3)cc1[N+](=O)[O-]	0	54*	-4	1	4	13
CC(=O)N/C(=C\c1ccccc1)C(=O)OCC(=O)OC(C)(C)C	0	54*	-8	0	14	12
COc1ccc(OC)c(CN2CCN(C(=O)CCC3CCCC3)CC2)c1	0	52*	-10	2	-4	-6
COc1ccc(CN2CCC(N3CCCCC3)CC2)cc1OC	0	38	7	-1	nt	nt
O=C(c1ccco1)N1CCN(Cc2ccncc2)CC1	0	82*	-1	-1	7	27
N#Cc1cccc2c1ncc1c(=O)nc3ccccn3c12	0	3	7	-1	nt	nt
Cc1ccnc(NC(=O)COc2cc(C)ccc2C)c1	1	0	-49	4	nt	nt
CCC(C)NCCCCOc1ccc(C)cc1[N+](=O)[O-] (stereo unspecified)	0	70*	-6	2	3	14
C/C(=N\N=c1/sc2ccccc2n1C)c1ccc(N2CCOCC2)cc1	0	-6	-8	3	nt	nt
Cc1cc(Nc2ccc(N3CCOCC3)cc2)nc(Nc2ccc(C(F)(F)F)cc2)n1	0	11	2	1	nt	nt
OC(CNCC(c1ccco1)N1CCCC1)COc1ccccc1 (stereo unspecified)	0	54*	6	-2	-4	1
COCCn1nnnc1C(C(C)C)N1CCSCC1 (stereo unspecified)	0	59*	5	0	12	12
O=C1C(=O)N(CC2CCCO2)C(c2ccc(Cl)cc2)/C1=C(/O)c1ccccc1 (stereo unspecified)	0	6	0	-1	nt	nt
COC(=O)c1ccc(N2C(=O)CC(NCc3ccc(OC)c(OC)c3)C2=O)cc1 (stereo unspecified)	0	10	7	1	nt	nt
COc1cccc(CN2CCN(C3CCCCC3)CC2)c1	0	60*	6	0	-12	-4
COc1cccc(CN2CCN(Cc3cccc(F)c3)CC2)c1OC	0	66*	-5	-1	14	21
O=C(Nc1ccc(-c2ccccc2)cc1)c1ccc(F)cc1	0	-20	-22	1	nt	nt
CCOC(=O)C(NC(=O)/C(=C\c1ccc(Br)cc1)NC(=O)c1ccccc1)C(C)O (stereo unspecified)	0	-6	-2	0	nt	nt
c1ccc(CN2CCN(C3CCCCCC3)CC2)cc1	0	70*	2	-1	7	17
CCOC(=O)c1cc(N2C(=O)C3C4C=CC(C4)C3C2=O)ccc1Cl (stereo unspecified)	0	59*	-7	4	55*	9	AlphaScreen DR=>6.5
CCC(C)N1CCN(CC2CC=CCC2)CC1 (stereo unspecified)	0	62*	-1	0	17	17
